The values below come from PubChem BioAssay AID651789 (National Center for Advancing Translational Sciences (NCATS), 2012).

Each structure is given as a SMILES string. Results filed as inconclusive are left out. The source made the active and inactive calls. The call rests on the fitted dose curve; in most records, active means well fitted inhibition curve with a large enough effect; inconclusive means small, poorly fitted or top-dose-only effect; inactive means no such curve, though single readings can be large or run the other way.
Potency means the concentration at half of the fitted maximal effect.

A short description of this experiment: Acumen qHTS Assay for Inhibitors of the mTORC1 Signaling Pathway in WT MEF Cells: Hit Validation. Further: nearly all actives have a fitted effect of over 60% in size.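 On activity change, negative = inhibition: phospho-rpS6 Ser235/236 immunofluorescence normalised to propidium iodide cell stain; percent of cells above a cutoff set by 7.5 nM rapamycin treated wells.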 As to conditions: Acumen imaging; series mostly up to 37.3 µM; activity change, negative = inhibition: at the top concentration. The essentials:
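Read-out is immunofluorescent phospho-rpS6 (Ser235/236) normalised to PI-stained cell number, reported as % active cells using a 7.5 nM rapamycin threshold. Cells: WT or Tsc2-/-, p53-/- MEFs, compound-exposed 24 h at 37C; PI count also tracks viability.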
For orientation: Quantitative high-throughput screening tests each substance at several concentrations.
`CCN(C(=O)C(NS(=O)(=O)c1ccc(Br)s1)c1ccccc1)c1ccc(C)c(C)c1` (centres undefined): the “activity change, negative = inhibition” value is -7.02% (inactive).

On to `O=C(CCOc1ccccc1)N(Cc1cccnc1)c1nc2c(F)cccc2s1`, for which the Potency was 13.1 µM (active).

As to `CCOc1ccc(CCNCc2c(C(=O)O)n(Cc3ccc(C)cc3)c3cc(OC)ccc23)cc1`, the “activity change, negative = inhibition” value is -1.53% (inactive).

Consider `Cc1nn(C(C)C(=O)NC2CCC(C)CC2)c(=O)c2c1sc1ccccc12` (centres undefined), for which the “activity change, negative = inhibition” value is 1.53% (inactive).

Consider `CCCCS(=O)(=O)c1nc(-c2ccc(Br)cc2)cc(-c2ccccc2)c1C#N`, for which the Potency was 5.21 µM (active).

Take `Cc1cc(C)c(NC(=O)C2CCN(c3nc4ccccc4n4cccc34)CC2)c(C)c1`: the “activity change, negative = inhibition” value is -22.3% (inactive).

`COc1cc(C2CC(=O)Nc3cc4c(cc32)OCCO4)cc(Br)c1OC` (centres undefined): the Potency is 0.0521 µM (active).

In the case of `Cc1ccc(-c2nc3sccn3c2Nc2ccc(C)c(C)c2)cc1`, the “activity change, negative = inhibition” value is -18.1% (inactive).

As to `CCCCOc1cccc(C(=O)N2CCN(CCc3ccncc3)CC2)c1`, the “activity change, negative = inhibition” value is 39.3% (inactive).

Consider `Cc1ccc2nc(-c3cccc(NC(=O)c4cccc5ccccc45)c3)oc2c1`, for which the “activity change, negative = inhibition” value is 47.2% (inactive).

Consider `CC(=O)N1CCCc2cc(S(=O)(=O)N(Cc3ccccc3)C(C)C)ccc21`, for which the “activity change, negative = inhibition” value is -14.5% (inactive).

Turning to `COc1cccc(-c2nnc3sc(CN4CCCCC4)cn23)c1`, the Potency was 1.65 µM (active).

Take `COc1ccc(OCc2nc3c4c(-c5ccccc5)c(-c5ccccc5)oc4ncn3n2)cc1`: the “activity change, negative = inhibition” value was 2.29% (inactive).

Consider `Cc1ccccc1CS(=O)(=O)c1ncc(Cl)c(C(=O)Nc2nnc(C(C)C)s2)n1`, for which the Potency is 11.7 µM (active).

In the case of `COc1cccc(-c2cc(C(=O)Nc3cnn(Cc4ccc(Cl)cc4Cl)c3)no2)c1`, the “activity change, negative = inhibition” value was 6.87% (inactive).

As to `CCOc1ccc(NC(=O)CSc2oc(-c3ccc(F)cc3)nc2S(=O)(=O)c2ccc(C)cc2)cc1`, the Potency is 2.33 µM (active).

For the molecule `Cc1cccc(C2C=C(c3ccc(C)c(C)c3)Nc3nnnn32)c1` (centres undefined), the Potency was 1.47 µM (active).

Turning to `CCc1ccccc1NC(=O)CSc1nc2c(oc3ccccc32)c(=O)n1-c1ccccc1F`, the “activity change, negative = inhibition” value is 26.8% (inactive).

In the case of `Cc1ccc(NC(=O)Nc2cccs2)c(C)c1`, the “activity change, negative = inhibition” value is 12.2% (inactive).

As for `CC1CCN(S(=O)(=O)c2ccc(C(=O)Nc3sc4c(c3C(N)=O)CC(C)(C)NC4(C)C)cc2)CC1`, the Potency was 3.29 µM (active).

For the molecule `Cn1ccc2c(OCC(=O)Nc3ccc(OC(F)(F)F)cc3)cccc2c1=O`, the “activity change, negative = inhibition” value was -25.8% (inactive).

As to `CCCCS(=O)(=O)c1oc(-c2ccc(F)cc2)nc1S(=O)(=O)c1ccccc1`, the Potency was 0.656 µM (active).

Turning to `CCC(C(=O)N1CCN(c2cccc(C)c2C)CC1)n1nc(C)c2sc3ccccc3c2c1=O` (centres undefined), the “activity change, negative = inhibition” value is 23.3% (inactive).

As for `COc1cc(NC(=O)CSc2ccc(-c3ccccn3)nn2)cc(OC)c1`, the “activity change, negative = inhibition” value is -20.3% (inactive).
